FBPA coupling cs – coupling enzyme interference in Giardia aldolase counter-screen; activity change, negative = inhibition, % at 58.2 µM, hits read low; coupling enzyme system counterscreen, AmpLite Red fluorescence; 290,000 compounds, 0.67% hits; in the data active = activity change below about -30%
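Activity here indicates interference with the coupling reaction, not aldolase inhibition. Compounds at 57.5 uM final met coupling enzymes for 10 min at RT; substrate and AmpLite Red detection followed, with a 525/598 nm fluorescence read after 20 min.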
TSHR antagonist – blocks TSH signaling through the human TSH receptor; activity change, negative = inhibition, % at 11.5 µM; P16473; TSHR-expressing cells, TSH-stimulated cAMP HTRF, 2 h; stronger effect = lower value; 330,000 compounds, 0.2% hits;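 active = activity change below a set negative limit, meaning inhibition stronger than a set level, cut at about -70% in these data; inconclusive = activity change between two set negative limits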
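Inhibition of cAMP made by TSHR-expressing cells under TSH stimulation (4nM final, EC80; 2 h, 37 deg C) is quantified with a one-step lysis HTRF kit, anti-cAMP cryptate versus cAMP-d2.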
VP16 counter – counter-screen for ROR gamma inhibitors: Gal4-VP16 reporter. Potency, µM (highest dose often 53.6 µM), inactives show at the top dose activity, negative = inhibition, actives largely listed as inhibitors. 310,000 compounds, 3.5% hits. Drosophila S2 Gal4-VP16 UAS-luciferase, luminescence, 20 h. AID 2546;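 note: Gal4-VP16 expression switched on by copper sulfate through the metallothionein promoter; potency is the fitted concentration of half-maximal effect; nearly all actives have a fitted effect of over 50% in size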
ELG1 repair inh – ELG1-dependent DNA repair inhibition; HEK293T ELG1-luciferase reporter, luminescence, 16 h; DNA damage induced by 5-fluorouridine; Potency, µM (doses to about 46.1 µM), without a hit: at the highest dose activity change, negative = inhibition, actives largely listed as inhibitors; 330,000 compounds, 2.3% hits; note: potency is the fitted concentration of half-maximal effect; nearly all actives have a fitted effect of over 55% in size
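Step one: seed 2,000 cells per well. Step two: pin-transfer compound or DMSO alongside 5-fluorouridine. Step three: incubate 16 hr, 37 °C, 5% CO2. Step four: add ONE-Glo, wait 30 min, read luminescence.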
RORg inh – inhibitors of mouse ROR gamma transcriptional activity; P51450; Drosophila S2 Gal4-RORgamma UAS-luciferase reporter, 20 h; Potency, µM (top dose mostly 53.6 µM), for the others: top-dose activity change, negative = inhibition, usual class: inhibitors; 310,000 compounds, 5.4% hits; AID 2551; note: potency is the fitted concentration of half-maximal effect; nearly all actives have a fitted effect of over 60% in size
Target sequence (P51450 whole entry, looked up, the tested form may be a part): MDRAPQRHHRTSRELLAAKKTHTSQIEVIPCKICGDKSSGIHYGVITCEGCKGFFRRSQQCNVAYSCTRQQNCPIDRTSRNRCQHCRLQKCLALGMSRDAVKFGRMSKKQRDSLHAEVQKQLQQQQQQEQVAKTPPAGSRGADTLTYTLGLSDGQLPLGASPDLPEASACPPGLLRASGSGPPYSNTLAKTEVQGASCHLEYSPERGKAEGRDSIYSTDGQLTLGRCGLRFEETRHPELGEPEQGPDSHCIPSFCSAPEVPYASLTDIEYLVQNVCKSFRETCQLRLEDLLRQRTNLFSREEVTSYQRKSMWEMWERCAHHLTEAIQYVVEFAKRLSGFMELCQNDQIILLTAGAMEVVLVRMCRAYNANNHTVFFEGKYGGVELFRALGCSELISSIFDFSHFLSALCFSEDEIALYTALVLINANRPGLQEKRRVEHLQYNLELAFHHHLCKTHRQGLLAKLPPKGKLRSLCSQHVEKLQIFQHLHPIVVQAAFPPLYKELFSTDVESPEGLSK
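Compounds are pin-transferred onto Drosophila Schneider cells expressing a copper-inducible Gal4–ROR gamma transactivation domain fusion. After 1 hr, copper sulfate is added to 700 uM final; luciferase is read 20 hr later.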
The depositor's hits bear a star; ? = inconclusive; nt = not tested or not shown; [ ] = remark or other dose. This is a sample that favours compounds with a hit; in the whole collection about 8% have one here. Unless noted, calls come from the whole dose curve; as a rule, active = well fitted curve in the direction sought with a large enough effect; inconclusive = small, poorly fitted or top-dose-only effect, or another doubt; inactive = no such curve, though single readings can be large; an effect the other way counts as inactive or inconclusive. % is set by controls: 0 for no effect and ±100 for the full control effect.

SMILES | FBPA coupling cs | TSHR antagonist | VP16 counter | ELG1 repair inh | RORg inh
CSc1ccc(S(=O)(=O)NCC(=O)OCC(=O)NCc2cccs2)cc1[N+](=O)[O-] | nt | -7 | nt | 7% | nt
COC(=O)c1ccc(NC(=S)Nc2ccc(O)cc2)cc1 | 4 | 5 | 3% | 21% | -13%
COc1ccc(C(=O)N2CCC3(CC2)CN(c2ccccn2)C3)cc1 | -1 | nt | 10% | nt | -24%
Cc1cccc(C)c1NCC(=O)N1CCN(Cc2ccccc2)CC1 | 2 | 0 | -4% | -17% | -4%
CCN(CC)S(=O)(=O)c1ccc(C(=O)Nc2nnc(NC(=S)Nc3ccccc3)s2)cc1 | -1 | -12 | ? | ? | ?
Cc1c(C(=O)Nc2ccc(C(F)(F)F)cc2)sc2ncn(CC(=O)N3CCN(c4ccccn4)CC3)c(=O)c12 | nt | -15 | -16% | ? | 13%
COc1ccc(-c2nnc(SCC(=O)NCC3CCCO3)o2)cc1 (stereo unspecified) | 1 | 7 | ? | 16% | 13µM*
Cc1c(CCC(=O)NCCCn2ccnc2)c(=O)oc2cc3oc4c(c3cc12)CCCC4 | -1 | -1 | 16µM* | 3% | 1.3µM*
CCCNC(=O)c1ccc(N2CCC3(CC2)CC(c2ccccc2)=NO3)c(NC(=O)Cc2ccc(F)cc2)c1 | 0 | 7 | -4% | 21µM* | 28%
CCOC(=O)CSC1=C(C#N)C(c2ccc(OC)cc2)C2=C(CC(C)(C)CC2=O)N1 (stereo unspecified) | -5 | -8 | 20µM* | ? | ?
CCOC(=O)c1sc(-c2ccc(C)cc2)c(C#N)c1C | 2 | 3 | 5% | ? | 16%
O=[N+]([O-])c1ccc2c(c1Nc1ccccc1Cl)=NC1(CCCCC1)N=2 | -8 | -19 | 3% | -23% | -11%
Cn1c(=O)c2c(nc(NCCO)n2CCCc2ccccc2)n(C)c1=O | -2 | 25 | ? | 21µM* | -8%
Brc1ccc(-c2ccc(/C=N/Nc3nc4ccccc4[nH]3)o2)cc1 | 6 | 7 | 5µM* | ? | 4.5µM*
CCc1nnc(NC(=O)c2ccc3ccccc3n2)s1 | -28 | -10 | -2% | ? | 3%
CCCn1c(C)cs/c1=N\C(=S)Nc1ccccc1 | -2 | -8 | 5.6µM* | 4% | 4µM*
Cc1cc(C)n(-c2nc(NCCCO)c3c4c(sc3n2)CCCC4)n1 | -6 | -5 | 2.8µM* | ? | 1.6µM*
CC(C)c1nnc(NC(=O)CC(=O)Nc2ccccc2C(=O)O)s1 | 0 | 19 | ? | ? | 11µM*
CCOc1cc(N2CCOCC2)c(OCC)cc1NC(=O)c1c(C)noc1C | nt | -9 | nt | -22% | nt
S=c1[nH]nc(-c2ccc(Cl)cc2)n1Cc1ccccc1 | 3 | -28 | 2.8µM* | 9% | 1.8µM*
COCCn1c(=O)c(C)nc2cnc(Oc3ccccc3)nc21 | 1 | nt | -16% | nt | 1%
Cc1cccc(NC(=O)c2ccc(C3SCC(=O)N3CCc3ccccc3)cc2)c1 (stereo unspecified) | 0 | -12 | ? | 26µM* | ?
CCCN1C(=O)N(c2cccc(C)c2)C(C)(O)CC1(C)C (stereo unspecified) | 5 | 10 | -1% | -25% | -29%
CCNC(=S)NNC(=O)c1cc(-c2cccnc2)nc2ccccc12 | 3 | -4 | ? | ? | 16µM*
CCOC(=O)[C@@H]1[C@H]2COc3cc(OC)ccc3[C@@H]2N2C(=O)N(c3ccc(Br)cc3)C(=O)[C@@]12C | -4 | -15 | -3% | 11% | 7.9µM*
SMILES | FBPA coupling cs | TSHR antagonist | VP16 counter | ELG1 repair inh | RORg inh
O=C(C1CCCN(S(=O)(=O)c2ccccc2)C1)N1CCCc2ccccc21 (stereo unspecified) | 2 | -6 | 3% | 23µM* | ?
c1ccc(Nc2ncncc2-c2ccoc2)cc1 | -4 | nt | 12% | nt | 5%
COc1ccc(-n2c(SCC(=O)Nc3cccc4ccccc34)nc(O)cc2=O)cc1 | 2 | -6 | 12% | -3% | 35µM*
Cc1ccc(-c2cc(NC(=O)CCl)n(-c3ccccc3)n2)cc1 | -11 | 22 | 5µM* | 0% | 6.3µM*
O=C(Nc1ccc(CN2CCOCC2)cc1)c1ccc(-c2ccc(Br)cc2)o1 | 0 | -5 | -26% | 18µM* | -38%
COC(=O)c1ccccc1NC(=O)NC1CCCCC1 | 2 | -11 | -3% | ? | 16%
COC1CC2CCC(C)[C@](O)(O2)C(=O)C(=O)N2CCCCC2C(=O)OC(C(C)CC2CCC(O)C(OC)C2)CC(=O)C(C)/C=C(/C)C(O)C(OC)C(=O)C(C)CC(C)C=CC=C/C=C\1C (stereo partly specified) | nt | nt | ? | nt | -22%
COc1ccc(NC(=O)CC2C(=O)N(c3ccc(F)cc3)C(=S)N2NC(=O)c2ccccc2)cc1 (stereo unspecified) | -2 | -4 | ? | -8% | 13µM*
Cc1ccc(NC(=O)CCc2c[nH]c3ccccc23)nc1 | nt | 0 | 9% | ? | 15%
C/C(=N/Nc1nc(C)cc(C)n1)c1ccc(Br)cc1 | 2 | -3 | 7.9µM* | ? | 7.9µM*
CNC[C@@H](Cc1ccccc1)NC[C@@H](CC1CCCCC1)NCCCc1ccccc1 | 1 | 4 | ? | ? | ?
Cc1ccccc1NC(=S)NCc1ccc2[nH]c3c(c2c1)CCCC3 | 0 | 0 | 3.5µM* | ? | 1.6µM*
Cn1c(-c2ccco2)n[nH]c1=S | 1 | -7 | -3% | 12% | ?
CCn1c(C)nc2cc(C(=O)N/N=C/c3ccc(O)c(O)c3O)ccc21 | -53* | -8 | -6%[10 µM] | ? | 0%
CCCCNC(=O)C(c1ccc(OCC(=O)OC)c(C(=O)OC)c1)N(CCc1ccccn1)C(=O)CCCCCN1C(=O)NC(c2ccc(-c3ccccc3)cc2)C(C(=O)OCc2ccccc2)=C1C (stereo unspecified) | -4 | nt | -16% | nt | 23%
CCc1cc2ccc(OC)cc2nc1SCC(=O)NNC(=O)c1ccco1 | 5 | -7 | -1% | -14% | 18µM*
COCc1cc([C@@H]2C[C@H]3CN(c4ccccc4)C(=O)[C@]34CCCN24)ccc1OC | -13 | 3 | 3% | 15µM* | 21%
COc1ccc(NC(=O)CN2CCN(C3c4ccccc4-c4ccccc43)CC2)cc1 | -2 | 2 | -1% | 6.5µM* | ?
O=C(CCCCn1c(=O)[nH]c2ccsc2c1=O)NCc1ccc2c(c1)OCO2 | 8 | 1 | 5% | -9% | 10%

Screens (PubChem BioAssay)
